Test results as given in ChEMBL document CHEMBL3988442, “University of Dundee, Small-Polar-MMV Screening Library” (2021).
About 13,000 (27%) of roughly 48,000 compounds showed an effect of 50% or more. Some of the results follow.

Each compound was assayed on Wolbachia pipientis (assay: Anti-Wolbachia Cell-Based Screen). Details: 5 µM.
Type: functional
Design: scale not given: in the data most compounds retested in dose-response had high values

SMILES | Percent Effect
Cc1ccccc1N1CCCN(C(=O)CCCn2ccnc2C)CC1 | 7.495%
CCc1ncc2c(n1)CN(Cc1nc3c(F)cccc3[nH]1)CC2 | -2.409%
CN(CCN1CCCC1=O)CC(c1cccs1)N1CCOCC1 (centres undefined) | -4.192%
Cc1nn(C)c(C)c1C(C(=O)O)N1CCc2ccccc2C1 (centres undefined) | 39.47%
CCOc1ccc(Cl)c(C(=O)N2CCCSCC2)n1 | 87.04%
COc1ccc2c(c1)[C@@H](CCNC(C)=O)CC(C)(C)O2 | 118.9%
COCCOc1ccnc(-c2noc([C@@H]3CCCN3C3CCC3)n2)c1 | -11.59%
CC(C)CC(O)C1CCN(C(=O)c2ccc(C(C)C)[nH]c2=O)CC1 (centres undefined) | -16.76%
CC(OCC1CC1)C(=O)Nc1ccn(Cc2ccccc2)n1 (centres undefined) | -8.999%
Cc1ncc(CNCCO)c2cc(C(=O)c3ccc(Br)cc3)oc12.Cl | 215.6%
Cc1noc(C)c1CN1CCc2ncnc(-c3ccoc3)c2CC1.O=C(O)C(F)(F)F | 108.1%
CCC(C)(C)NC(=O)COC(=O)c1cc(C)ccc1NC(=O)N(C)C | -1.36%
CCn1c(C2CCN(C(=O)c3cc(Cl)no3)CC2)nn(C)c1=O | 81.76%
Cc1cc(C)c(CNC(=O)NCc2nnc3n2CCCC3)c(=O)[nH]1 | -2.933%
O=C(O)C(F)(F)F.O=C(O)C(F)(F)F.O=C(c1ccsc1)N1CCC2(CC1)COCCN(Cc1ccncc1)C2 | 15.81%
Cc1ccccc1-c1noc(-c2ccc(N(C)C3CCOCC3)nc2)n1 | 1.469%
NC(=O)NC(CC(=O)NCCc1ccc(F)cc1)c1ccccc1 (centres undefined) | 2.194%
N#Cc1ccc(CC(=O)N2CCC(Nc3cccnn3)CC2)cc1 | 101.7%
CCNC(=O)NC1CN(Cc2ccccc2N(C)C)C[C@@H]1OC (some centres undefined) | 0.7877%
CC(c1ccccn1)N(C)Cc1ccc(-n2ccnc2)cc1 (centres undefined) | 100.9%
COCCO[C@@H]1CCN(C(=O)c2ccc(C)o2)[C@@H]1Cc1cnn(C)c1 | -2.237%
O=C(c1cc(C2CC2)on1)N1CCC(Oc2ncccc2Cl)CC1 | 9.581%
Cc1cc(-c2cncnc2)nc(C2CCCN2S(C)(=O)=O)n1 (centres undefined) | 120.6%
O=C(O)C(F)(F)F.O=C(c1ccoc1)N1C[C@@H]2OCCN(c3ncccn3)[C@@H]2C1 | 85.6%
COc1ccc2c(c1)CCCN(C(C)C(=O)N1CCCC1)C2 (centres undefined) | 19.28%

SMILES | Percent Effect
COCc1noc(-c2ccc(N(C)Cc3c(C)n[nH]c3C)nc2)n1 | -8.806%
CN(CC(=O)N1CCCC1Cn1cccn1)c1cnccn1 (centres undefined) | -3.712%
O=C(CCn1cc(Cl)cn1)N1CCN(CCOc2ccccc2)CC1 | -6.646%
CC(C)NC(=O)N1CCCCCC1C1CCN(c2ncccn2)CC1 (centres undefined) | -15.72%
CCCS(=O)(=O)N1Cc2ccnn2CC(c2nc(C)no2)C1.O=C(O)C(F)(F)F (centres undefined) | -10.4%
CC1(C)CC(N(Cc2cccnc2)Cc2cccnc2)CC(C)(C)N1.O=C(O)CC(O)(CC(=O)O)C(=O)O | 81.01%
N#Cc1ccnc(N2CCN(C(=O)NC3CCS(=O)(=O)C3)CC2)c1 (centres undefined) | 5.841%
Cn1nc(Cn2ccnc2)c2c1CN(C(=O)c1ccoc1)C2.O=C(O)C(F)(F)F | -63.76%
Cc1cn2c(n1)CCC(NC(=O)c1ccc(CS(C)(=O)=O)o1)C2 (centres undefined) | -5.623%
CCN(CC1CCOC1)C(=O)c1ccccc1N1CCOCC1 (centres undefined) | 5.823%
Cc1ccc(Oc2ncccc2CNC2CCCCC2)cn1 | -2.321%
CN(C)c1ncccc1C(=O)N1CCN(C2=NCC(C)(C)S2)CC1 | -14.23%
O=C(C1CC1)N1CCN(C(=O)CSc2ccccn2)[C@H]2CS(=O)(=O)C[C@H]21 | -23.43%
CC(=O)N[C@@H]1CN(C(=O)c2ccc[nH]2)C[C@H]1c1ccc(C)o1 | -8.166%
CSCCC(O)C(=O)N1CCN(Cc2cccc(Cl)c2)CC1 (centres undefined) | 8.238%
Cc1nccn1-c1ccc(=O)n(CCNC(=O)c2ccccn2)n1 | 116.7%
CCn1c(Cn2cncn2)nnc1C1CCN(C(=O)CCSC)CC1 | 0.8054%
Cn1cnnc1C1CCCN(C(=O)c2ccc3c(c2)OCCO3)C1 (centres undefined) | -7.071%
CN1CCC2(C=C(C(=O)N3CCCC3)c3ccccc32)CC1.O=C(O)C(F)(F)F | -7.584%
CCN1CC(C(=O)NCc2cccnc2-n2cccn2)CC1=O (centres undefined) | 124.7%
Cc1cc2c(cc1CN1CCCCC1CCn1ccnc1C)OCO2 (centres undefined) | 17.86%
CNC(=O)[C@H]1C[C@@H]2CN(Cc3csc(C)n3)C[C@@H]2N1S(C)(=O)=O.O=C(O)C(F)(F)F | 110%
Cc1cc(CN(C)C(=O)C(c2cccnc2)N2CCOCC2)n[nH]1 (centres undefined) | -3.091%
CC(=O)N(C)CC(=O)NC1(c2ccc(F)cc2)CCCC1 | -10.47%
CN(Cc1ccccc1F)C(=O)COC(=O)c1cc(Cl)c[nH]1 | 87.09%

SMILES | Percent Effect
O=C(NCCn1ccc(-c2ccccn2)n1)C1CC1 | -0.9217%
COc1cc(C(C)=O)ccc1OC12CCCN(CC1)C2 (centres undefined) | 108.8%
COc1ccc(CCC(=O)N(C)CCN2CCOCC2)cc1OC | 6.913%
Fc1ccc(CN2CCc3ncnc(C4CC4)c3CC2)cc1.O=C(O)C(F)(F)F | 98.26%
CN1[C@@H](C(=O)NCC2CC2)C[C@@H]2CN(Cc3ccoc3)C[C@@H]21 | 87.47%
O=C(NCc1ccccc1Cn1ccnc1)N1CCSCC1 | -1.657%
Cc1cc(C2CCCN(C(=O)COc3ccccc3F)C2)n[nH]1 (centres undefined) | -9.054%
CC(C)(C)CCNc1nccc(-c2c[nH][nH]c2=O)n1 | 100.4%
Cc1nc(C)n(CC2CCCCN2CCCN2CCCC2=O)n1 (centres undefined) | -1.453%
CCCc1c(C(=O)N2CCN(Cc3ccccn3)CC2)cnn1C | 12.63%
O=C(c1n[nH]c2c1CCN(Cc1nccs1)C2)N1CCOCC1 | 14.04%
Cc1ccc(C(=O)N2CC[C@H]3[C@@H]2CCC(=O)N3c2ccccc2)cn1.O=C(O)C(F)(F)F | -18.98%
O=S(=O)(Cc1nc(C2CC2)no1)c1ccccc1F | -2.004%
CNc1ncccc1CN1CCCCC1c1ccnc(N)n1 (centres undefined) | 116.5%
CCc1c(C(=O)N2CCCN(C(C)=O)CC2)cnn1C(C)(C)C | 7.313%
Cc1nccn1-c1ccc(NC(=O)C2CCCN2Cc2c[nH]cn2)cc1 (centres undefined) | 1.287%
NC(=O)Nc1cc(F)ccc1SCC(F)F | -8.756%
Cn1cnc2c1C(COCC1CC1)CN(C(=O)c1cscn1)C2.O=C(O)C(F)(F)F (centres undefined) | -8.988%
COCCNC(=O)c1cc(COc2cncc(Cl)c2)on1 | 6.247%
CSc1ccccc1CCC1CCS(=O)(=O)C1 (centres undefined) | -15.64%
CC(NC(=O)c1ccc2c(c1)OCC(=O)N2)c1ccccc1F (centres undefined) | -1.956%
COc1cccc(CC(=O)N2CCC(c3ccn4nccc4n3)CC2)c1 | 113.7%
Cc1nc(C)n(CC2CCCN2Cc2ccc(F)cc2C#N)n1 (centres undefined) | -2.788%
CN(C)C(=O)N1CCN(c2ccc(Cl)nn2)C(=O)C1 | 97.53%
Cc1ccc2cc(C(=O)N3CCC(O)(C(F)(F)F)CC3)ccc2n1 | 14.37%

SMILES | Percent Effect
CSc1cc2c(cc1NC(=O)NCC(=O)N(C)C)OCCO2 | -7.029%
CC(C)CC(=O)N1CC[C@@H]2[C@H](CC1)N(S(C)(=O)=O)CCS2(=O)=O | 1.552%
Cc1nn2cc(CCNC(=O)c3cc(C(C)C)nn3C)nc2s1 | -16.47%
Cc1cnn(CC2CCCN2C(=O)c2csc(C3CC3)n2)c1 (centres undefined) | 86.35%
CCCSc1ncccc1C(=O)NCc1ccc(N(C)C)cc1 | 112.3%
CCn1c(CN(C)C(=O)c2ccc(O)nc2)nc2ccccc21 | -29.68%
CCn1ncc2c1C(COC)CN(Cc1ccc(OC)cc1)C2 (centres undefined) | 12.18%
COc1ccc(CN2CCCCCC2c2cccs2)c(OC)c1 (centres undefined) | 95.82%
Cc1nn(C)c(C)c1C1COCCN1C(=O)Cc1cccc(F)c1 (centres undefined) | -20.34%
Cc1nnc(NC(=O)NCc2ccc(OC(C)C)nc2)s1 | 85.37%
O=C(CC1CC1)N[C@@H]1CN(Cc2ccco2)C[C@@H]2CCCO[C@@H]21.O=C(O)C(F)(F)F | -7.613%
CCc1ccc(OCCN(C)C(=O)c2ccncc2Cl)cc1 | -12.28%
O=C(c1ccc(Br)o1)N1CCCC(n2cncn2)C1 (centres undefined) | 3.935%
CCC(CO)N(Cc1ccccn1)C(=O)c1ccc(CSC)o1 (centres undefined) | 18.24%
Cn1cc(C(=O)N2CCOc3ccccc32)ccc1=O | -9.078%
c1cnn(CC2CN(Cc3ccc(-n4ccnc4)cc3)CCO2)c1 (centres undefined) | -4.298%
Cc1ccc(OC2CCN(C(=O)C(C)Cn3cccn3)CC2)cc1 (centres undefined) | -8.941%
CC(C)CC(=O)N1CCC2(CC1)[C@@H]1CN(C(=O)N(C)C)C[C@@H]1C(=O)N2C | -15.87%
CCNC(=O)COc1ccccc1N1CCCC(C)C1 (centres undefined) | -0.1998%
COc1ccccc1CC1CCCN(CCN2CCOC2=O)C1 (centres undefined) | -15.91%
CCOCC(=O)NC(C)c1cc(C)ccc1C (centres undefined) | 4.424%
Cc1noc(C)c1CNC(=O)C(C)Oc1ccccc1F (centres undefined) | -0.2471%
CC(=O)N1CCN(C(=O)NCc2ccccc2Cn2ccnc2)CC1 | -14.94%
Cn1cnc(S(=O)(=O)NCC2CCN(C(=O)Oc3ccccc3)CC2)c1 | -16.29%
